# Screening results: PubChem, National Center for Advancing Translational Sciences (NCATS)
# An excerpt weighted towards active compounds, which were near 0.9% of everything screened.
# Fluorescein fluor – qHTS Assay for Spectroscopic Profiling in Fluorescein Spectral Region | Compound autofluorescence, 480/540 nm, fluorescein-equivalent; hits give high values | max fluorescein-equivalent concentration, M | 59,000 compounds, 0.91% hits | AID 593, 2007; in the data active means max fluorescein-equivalent concentration above about 10 nM; inconclusive means between about 1.1 nM and that limit
#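 Values reflect compound autofluorescence, normalized to fluorescein on the same plate and reported at each tested concentration. Conditions: 100 mM Tris pH 8.0, room temperature, 15 min, excitation 480 nm, emission 540 nm.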
# A488 autofl – qHTS Assay for Spectroscopic Profiling in A488 Spectral Region. compound autofluorescence, A488 spectral region, dye equivalency; Compound Type: qHTS ECL - MLSMR. max dye equivalency, M. 59,000 compounds, 0.1% hits. AID 591, 2007
#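 Autofluorescence read at ex 480/em 540 nm after 15 min RT in 100 mM Tris pH 8.0; compound signal normalized to A488 standard series on each plate, reported as dye-equivalent concentration at each test concentration.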
# A647 fluor – qHTS Assay for Spectroscopic Profiling in A647 Spectral Region; Compound fluorescence, A647 channel (570/671 nm), Tris buffer; max dye-equivalent concentration, M; 59,000 tested, under 10 active; AID 592, 2007;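 further: values scaled relative to a standard on each plate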
#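 Tris 100 mM pH 8.0; cpd + A647 stds pin-transferred; 15 min RT; CCD imager, ex 570/em 671. Output = A647-equivalent conc. per cpd conc.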
# TexasRed autofl – qHTS Assay for Spectroscopic Profiling in Texas Red Spectral Region | Compound fluorescence, Texas Red channel, 547/618 nm; hits give high values | max dye-equivalent concentration, M | 59,000 compounds, 0.06% hits | AID 587, 2007; in the data active means max dye-equivalent concentration above about 10 nM; inconclusive means between about 1.1 nM and that limit
#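 qHTS profiling of intrinsic compound fluorescence; 100 mM Tris pH 8.0; 15 min RT; ex 547 / em 618 nm; response expressed as Texas Red dye-equivalent concentration from six-point plate standard.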
# Rhodamine autofl – qHTS Assay for Spectroscopic Profiling in Rhodamine Spectral Region; 59,000 compounds, 0.05% hits; Rhodamine-region fluorescence, 547/598 nm, Tris buffer; hits give high values; max dye-equivalent concentration, M; AID 594, 2007; in the data active means max dye-equivalent concentration above about 11 nM; inconclusive means between about 1.1 nM and that limit
#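 A six-point rhodamine series on each plate calibrates the signal. Compounds sit in 100 mM Tris (pH 8.0) for 15 min at ambient temperature before imaging through 547 nm/598 nm filters.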
# Resorufin fluor – qHTS Assay for Spectroscopic Profiling in Resorufin Spectral Region; max dye-equivalent concentration, M; 59,000 compounds, 0.04% hits; Compound fluorescence, resorufin region 547/598 nm, buffer; hits give high values
#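 Read-out: intrinsic compound fluorescence at ex 547/em 598 nm after 15 min at RT in pH 8.0 Tris (100 mM). Values expressed as resorufin-equivalent concentration from per-plate standard series.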
# * = called active by the depositor; i = inactive; ? = inconclusive. Unless noted, how the calls were made is not given here.
SMILES,Fluorescein fluor,A488 autofl,A647 fluor,TexasRed autofl,Rhodamine autofl,Resorufin fluor
CCOc1ccc(C2C=C(c3ccc(C)cc3)Nc3ncnn32)cc1 (stereo not given),1.5e-08M*,i,5.4e-09,?,i,i
Cn1c(N)c(C(=O)COC(=O)Cc2ccsc2)c(=O)n(C)c1=O,?,i,4.5e-08,?,i,i
Cc1ccc(C(C)NC(=O)c2c(C)noc2C)cc1C (stereo not given),i,i,1.3e-09,i,i,i
COc1ccccc1CNC(=O)CCS(=O)(=O)c1cccs1,i,i,1e-09,i,i,i
N=c1c(S(=O)(=O)c2ccccc2)cc2c(=O)n3ccccc3nc2n1Cc1ccco1,?,i,3.5e-09,i,i,i
COc1cccc(Cn2c(N)c(C#N)c3nc4ccccc4nc32)c1OC,1.3e-08M*,i,3.2e-08,i,i,i
COc1ccc(NC(=O)CC2SC(=NCc3ccccc3OC)NC2=O)cc1 (stereo not given),?,i,1.8e-08,i,i,i
N#CC(c1nc2ccccc2nc1N1CCCC1)S(=O)(=O)c1cccs1 (stereo not given),1.7e-08M*,i,2.8e-08,i,i,i
COc1cccc(Nc2ncc3nc(-c4ccccc4)c(=O)n(C[C@H]4CCCO4)c3n2)c1,1.1e-08M*,i,2.4e-09,i,i,i
O=S(=O)(NC1CCCCCC1)c1cccc2cccnc12,i,i,4.9e-09,i,i,i
O=C(CC1NC(=O)NC1=O)Nc1cccc2ccccc12 (stereo not given),4.3e-08M*,?,1e-09,i,i,i
COc1cc(C2C3CN(C)CC=C3C(C#N)=C(N)C2(C#N)C#N)ccc1OC(C)C (stereo not given),3.6e-08M*,?,8.6e-09,i,i,i
COc1ccc(C2C(C(=O)NC(C)C)c3ccccc3C(=O)N2C)cc1OC (stereo not given),i,i,2.9e-09,i,i,i
CC1CN(c2nc3ccccc3nc2C(C#N)C(=O)NCc2ccc3c(c2)OCO3)CC(C)O1 (stereo not given),1.1e-07M*,?,1e-09,i,i,i
Cc1cccc(N=c2oc3cc(O)ccc3cc2C(N)=O)c1,1.2e-08M*,i,1.9e-08,i,i,i
CN1CCc2c(sc3c2C(=O)NC(c2ccc4c(c2)OCO4)N3)C1 (stereo not given),?,i,2.3e-08,?,i,i
COc1cc(C(=O)NCc2cn3ccsc3n2)cc(OC)c1OC,i,i,7.9e-09,i,i,i
CCC(C)Nc1nc2c(c(=O)n(C)c(=O)n2C)n1Cc1cccc(C)c1 (stereo not given),i,i,1.2e-09,i,i,i
Cc1ccccc1OCC(=O)OC(C)CN1CCN(C)CC1 (stereo not given),?,i,1.8e-08,?,i,i
Cc1cc(C(F)(F)F)c2c(N)c(C(=O)Nc3cc(C)on3)sc2n1,1.2e-08M*,i,1e-08,i,i,i
CCOC(=O)CNC(=O)c1ccc2c(c1)OCCO2,i,i,1e-09,i,i,i
CC(C)(NO)/C(=N/O)c1cccs1,i,i,1e-09,i,i,i
Cc1ccc2[nH]c3c(c2c1)CN(C(=O)CN1CCSCC1)CC3,?,i,1.5e-09,?,i,i
CCS(=O)(=O)CCSc1nc(C)cc(C)c1C#N,i,i,1e-09,i,i,i
Cc1cc(C(F)F)n2nc(C(=O)Nc3c(F)cc(F)cc3Br)nc2n1,i,i,8.9e-09,i,i,i
Cc1cccc(-c2c3c(=O)n(C)c(=O)n(C)c3c3c(C)cc(C)nn23)c1,?,i,3.2e-08,i,i,i
Cc1cc(=O)[nH]c(SCCOc2ccc(OC(C)C)cc2)n1,2.2e-08M*,i,1.7e-08,?,?,?
